Results: the supplement of paper PMC8975748
Structures can show the parent of a compound that is named as a salt.

test system: Saccharomyces cerevisiae BY4741 SeMeCo community; assay: z-score of subpopulation abundance vs DMSO median, subpopulation auxotrophic for HM; higher = larger share of this subpopulation than in DMSO controls; conditions: 10 µM; 24 h; SM minimal medium; subpopulation (auxotrophy): HM
Experimental: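 Fluorescent four-plasmid SeMeCo (self-establishing metabolically cooperating S. cerevisiae BY4741 community; plasmids pH-mRuby2, pL-mWasabi, pU-eCFP, pM-TagRFP657) was grown 24 h in minimal SM medium with each Selleck FDA-approved drug at 10 µM in 384-well plates. Cells were fixed and imaged by high-content confocal microscopy. For each auxotrophic subpopulation (and the prototroph), a z-score gives the deviation from the DMSO vehicle-control population median.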

Compared with `Cc1c(C)c2c(c(C)c1O)CCC(C)(CCCC(C)CCCC(C)CCCC(C)C)O2` (stereo not given) [Vitamin E], `CCCCC(=O)O[C@H]1CC[C@H]2[C@@H]3CCc4cc(O)ccc4[C@H]3CC[C@]12C` [Estradiol valerate] is higher in “z-score of subpopulation abundance” value: -1.28 for the first, -0.23 for the second.

First: CN[C@@H]1[C@H](O[C@H]2[C@H](O[C@H]3[C@H](O)[C@@H](O)[C@H](N=C(N)N)[C@@H](O)[C@@H]3N=C(N)N)O[C@@H](C)[C@]2(O)C=O)O[C@@H](CO)[C@H](O)[C@H]1O [Streptomycin sulfate]
Second: CCC[C@@H]1C[C@@H](C(=O)N[C@@H]([C@H]2O[C@H](SC)[C@H](OP(=O)(O)O)[C@@H](O)[C@H]2O)[C@H](C)Cl)N(C)C1 [Clindamycin Phosphate]
The “z-score of subpopulation abundance” value of the first is higher: 0.19 for the first, 0.11 for the second.

Compared with `OCCN1CCN(CC/C=C2/c3ccccc3Sc3ccc(C(F)(F)F)cc32)CC1` [Flupenthixol dihydrochloride], `O=C1C(=O)c2ccccc2C(O)=C1C1CCC(c2ccc(Cl)cc2)CC1` (stereo not given) [Atovaquone] is higher in “z-score of subpopulation abundance” value: 0.47 for the first, 0.9 for the second.

Going from `CCn1cc(C(=O)O)c(=O)c2cc(F)c(N3CCN(C)CC3)cc21` [Pefloxacin Mesylate] to `CCN1CCN(c2cc3c(cc2F)c(=O)c(C(=O)O)cn3C2CC2)CC1` [Enrofloxacin], the “z-score of subpopulation abundance” value falls from 0.05 to -0.25.

First: O=C(O)CCC(=O)Nc1ccc(S(=O)(=O)Nc2nccs2)cc1 [Succinylsulfathiazole]
Second: CN(Cc1cnc2nc(N)nc(N)c2n1)c1ccc(C(=O)N[C@@H](CCC(=O)O)C(=O)O)cc1 [Methotrexate disodium]
The “z-score of subpopulation abundance” value of the first is lower: -0.78 for the first, 1.68 for the second.

Compared with `CCCCN1CCCCC1C(=O)Nc1c(C)cccc1C` (stereo not given) [Bupivacaine HCl], `Cc1cccc(C)c1NC(=O)C1CCCCN1C` (stereo not given) [Mepivacaine] is lower in “z-score of subpopulation abundance” value: 0.01 for the first, -0.49 for the second.

First: C=CC[N+]1([C@H]2C[C@H]3[C@@H]4CC[C@H]5C[C@H](O)[C@@H](N6CCOCC6)C[C@]5(C)[C@H]4CC[C@]3(C)[C@H]2OC(C)=O)CCCC1 [Rocuronium Bromide]
Second: CC(=O)[C@H]1CC[C@H]2[C@@H]3CC=C4C[C@@H](O)CC[C@]4(C)[C@H]3CC[C@]12C [Pregnenolone]
The “z-score of subpopulation abundance” value of the first is lower: -0.59 for the first, -0.44 for the second.

Going from `COc1ccnc(C[S+]([O-])c2nc3cc(OC(F)F)ccc3[nH]2)c1OC` (stereo not given) [Pantoprazole] to `CCOc1ccc2nc3cc(N)ccc3c(N)c2c1` [Ethacridine lactate monohydrate], the “z-score of subpopulation abundance” value rises from -0.27 to 5.32.

Going from `C[C@H]1[C@H](NC(=O)/C(=N\OC(C)(C)C(=O)O)c2csc(N)n2)C(=O)N1S(=O)(=O)O` [Aztreonam] to `CO/N=C(\C(=O)N[C@@H]1C(=O)N2C(C(=O)O)=C(COC(N)=O)CS[C@H]12)c1ccco1` [Cefuroxime sodium], the “z-score of subpopulation abundance” value falls from 0.36 to -0.58.

First: Cc1ccc(-c2cc(C(F)(F)F)nn2-c2ccc(S(N)(=O)=O)cc2)cc1 [Celecoxib]
Second: C[C@@H](c1nc(-c2ccc(C#N)cc2)cs1)[C@](O)(Cn1cncn1)c1cc(F)ccc1F [Isavuconazole]
The “z-score of subpopulation abundance” value of the first is lower: -0.54 for the first, 8.09 for the second.

Going from `Cc1nnc(SCC2=C(C(=O)O)N3C(=O)[C@@H](NC(=O)Cn4cnnn4)[C@H]3SC2)s1` [Cefazolin Sodium] to `CC(=O)OCC1=C(C(=O)O)N2C(=O)C(NC(=O)CSC(=NC(C)C)NC(C)C)C2SC1` (stereo not given) [Cefathiamidine], the “z-score of subpopulation abundance” value falls from 0.05 to -0.6.

Compared with `CC(C)c1c(C(=O)Nc2ccccc2)c(-c2ccccc2)c(-c2ccc(F)cc2)n1CC[C@@H](O)C[C@@H](O)CC(=O)O` [Atorvastatin Calcium], `CC[C@H](C)C(=O)O[C@H]1C[C@H](O)C=C2C=C[C@H](C)[C@H](CC[C@@H](O)C[C@@H](O)CC(=O)O)[C@H]21` [Pravastatin sodium] is lower in “z-score of subpopulation abundance” value: 9.85 for the first, 0.12 for the second.

First: O=C(c1ccc(OCCN2CCCCC2)cc1)c1c(-c2ccc(O)cc2)sc2cc(O)ccc12 [Raloxifene HCl]
Second: O=C(Nc1ccc(Oc2ccc(Cl)cc2)c(Cl)c1)c1cc(I)cc(I)c1O [Rafoxanide]
The “z-score of subpopulation abundance” value of the first is lower: 0.58 for the first, 0.8 for the second.

Going from `CO[C@H]1C[C@@H]2CC[C@@H](C)[C@@](O)(O2)C(=O)C(=O)N2CCCC[C@H]2C(=O)O[C@H]([C@H](C)C[C@@H]2CC[C@H](n3cnnn3)[C@H](OC)C2)CC(=O)[C@H](C)/C=C(\C)[C@@H](O)[C@@H](OC)C(=O)[C@H](C)C[C@H](C)/C=C/C=C/C=C/1C` [Zotarolimus(ABT-578)] to `CC[C@H](C)C(=O)O[C@H]1CCC=C2C=C[C@H](C)[C@H](CC[C@@H]3C[C@@H](O)CC(=O)O3)[C@H]21` [Mevastatin], the “z-score of subpopulation abundance” value falls from 23.2 to -0.1.

Compared with `Cc1nc2n(c(=O)c1CCN1CCC(c3noc4cc(F)ccc34)CC1)CCCC2O` (stereo not given) [Paliperidone], `CCOc1cc(N)c(Cl)cc1C(=O)NCC1CN(Cc2ccc(F)cc2)CCO1` (stereo not given) [Mosapride] is lower in “z-score of subpopulation abundance” value: 0.04 for the first, -0.23 for the second.

First: CC1(C)S[C@@H]2[C@H](NC(=O)Cc3ccccc3)C(=O)N2[C@H]1C(=O)O.CCN(CC)CCOC(=O)c1ccc(N)cc1 [Penicillin G Procaine]
Second: CC1(C)S[C@@H]2[C@H](NC(=O)Cc3ccccc3)C(=O)N2[C@H]1C(=O)O [Penicillin G Sodium]
The “z-score of subpopulation abundance” value of the first is higher: 0.69 for the first, -1.14 for the second.

First: CCCCOc1ccc(CC(=O)NO)cc1 [Bufexamac]
Second: O=C(O)Cc1ccccc1Nc1c(Cl)cccc1Cl [Diclofenac Diethylamine]
The “z-score of subpopulation abundance” value of the first is lower: -0.9 for the first, -0.49 for the second.

Compared with `CC[C@H](Nc1ncnc2[nH]cnc12)c1nc2cccc(F)c2c(=O)n1-c1ccccc1` [Idelalisib (CAL-101, GS-1101)], `C#CCN[C@@H]1CCc2ccccc21` [Rasagiline] is higher in “z-score of subpopulation abundance” value: -0.64 for the first, -0.4 for the second.

First: Nc1cc(C(Cl)=C(Cl)Cl)c(S(N)(=O)=O)cc1S(N)(=O)=O [Clorsulon]
Second: C=C1c2cccc(O)c2C(O)=C2C(=O)[C@]3(O)C(O)=C(C(N)=O)C(=O)[C@@H](N(C)C)[C@@H]3[C@@H](O)[C@H]12 [Methacycline HCl]
The “z-score of subpopulation abundance” value of the first is lower: 0.02 for the first, 0.54 for the second.

First: C[C@]1(Cn2ccnn2)[C@H](C(=O)O)N2C(=O)C[C@H]2S1(=O)=O [Tazobactam]
Second: C/C=C\c1ccc(O)c(OC)c1 [Isoeugenol]
The “z-score of subpopulation abundance” value of the first is lower: -0.74 for the first, 0.2 for the second.
